High-throughput results as filed in PubChem.
This is a sample that favours compounds with a hit; in the whole collection about 21% have one here.
CHX counter: counter-screen hit for Shiga toxin inhibitors, cycloheximide; 300,000 compounds, 12% hits; max response, %; cell reporter, cycloheximide protein synthesis inhibition counterscreen; in the data active = max response mostly above about 13%, no sharp cut-off; inactive = mostly below about 14%; note: read at 38.3 µM for the half of the compounds with a filed dose; 0% is about no effect
Shiga toxin inh: inhibitors of Shiga toxin in Vero cells; Vero cells, Shiga toxin protein synthesis inhibition reporter; inhibition, % at 38.7 µM; 290,000 compounds, 9.2% hits; AID 2315; in the data active = inhibition mostly above about 28%, no sharp cut-off; inactive = mostly below about 43%; note: 0% is about no effect
Pf growth 48h: P. falciparum growth inhibition at 48 hours (one generation). P. falciparum luciferase growth in erythrocytes, 48 h. Potency, µM (series often up to 28.7 µM), inactives show top-dose activity change, negative = inhibition, usual class: inhibitors. 310,000 compounds, 5.9% hits; active = well fitted inhibition curve with a large enough effect; inconclusive = small, poorly fitted or top-dose-only effect, or another doubt; inactive = no such curve, though single readings can be large or run the other way; note: potency is the fitted concentration of half-maximal effect; % is set by controls: 0 for no effect and ±100 for the full control effect
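Here the parasites carry a stable luciferase gene and grow inside erythrocytes in Albumax-based RPMI medium with compound for one erythrocytic cycle. Activity is scored as loss of luminescent signal.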
Pf growth 96h: P. falciparum growth inhibition at 96 hours; 320,000 compounds, 6.9% hits; P. falciparum luciferase reporter growth, 96 h; Potency, µM (doses to about 28.7 µM), inactives show at the top dose activity change, negative = inhibition, hits mostly inhibitors; active = well fitted inhibition curve with a large enough effect; inconclusive = small, poorly fitted or top-dose-only effect, or another doubt; inactive = no such curve, though single readings can be large or run the other way; note: potency is the fitted concentration of half-maximal effect; % is set by controls: 0 for no effect and ±100 for the full control effect
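Compounds incubated with erythrocytes infected by luciferase-expressing P. falciparum (2% hematocrit, 0.05% parasitemia final) for 96 hours, 37 C in 5% CO2. Growth inhibition scored as decreased luciferase luminescence.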
SARS PLP yeast: SARS-CoV PLP inhibition in yeast; S. cerevisiae expressing SARS-CoV PLpro, growth rescue; Potency, µM (highest dose often 32.9 µM), for the others: at the highest dose activity, positive = growth rescue, usual class: activators; 330,000 compounds, 0.19% hits; AID 485353; note: potency is the fitted concentration of half-maximal effect; 0% is about no effect; nearly all actives have a fitted effect of over 55% in size
NS1 inh: blocks influenza NS1 protein function | 270,000 compounds, 0.4% hits | Potency, µM (titrated, usually from 46.1 µM), without a hit: top-dose activity, positive = more growth | AID 2326; note: potency is the fitted concentration of half-maximal effect; actives are rising curves; nearly all actives have a fitted effect of over 50% in size
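S. cerevisiae expressing influenza A NS1, grown in glucose, washed, then diluted 1:100 into pH 6.0 -URA galactose medium with 23 nl compound. Growth recovery read as OD600; NS1-free strain serves as control.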
* hit, by the source's call; i = inactive; ? = inconclusive; . = no result shown; [ ] = dose if it differs, or a comment. Unless noted, calls come from the whole dose curve.

SMILES	CHX counter	Shiga toxin inh	Pf growth 48h	Pf growth 96h	SARS PLP yeast	NS1 inh
COC(=O)Cn1c(C(O)c2ccccc2)nc2ccccc21 (stereo not drawn)	-1	15	9%	4%	12%	2%
CC12CCC3C(CC=C4CC(O)CCC43C)C1C/C(=C\c1cccc(F)c1)C2=O (stereo not drawn)	-3	-6	?	12µM*	-2%	1%
O=C(NCc1ccccc1)C(c1ccc(F)cc1)N(C(=O)c1csnn1)c1ccccc1 (stereo not drawn)	-2	2	-18%	7%	4%	1%
Cc1cc(C)c(C#N)c(Oc2ccc(O)cc2)n1	-3	-2	4%	5.2µM*	2%	-5%
CC(C)(C)NC(=O)Cn1c(-c2nonc2N)nc2ccccc21	-4	-22	-8%	31%	2%	3%
COC(=O)c1cn[nH]c1NC(=S)Nc1ccc(Cl)c(Cl)c1	71*	118*	.	-66%	3%	-6%
Cc1cc(C(=O)CCl)c(C)n1Cc1ccco1	21	43	16%	197%	?	.
O=c1c(C=NCCCO)c(-c2ccccc2)[nH]n1-c1nc2ccccc2s1	28*	39*	6%	26%	-1%	-9%
CC1CCCCN1C(=O)CCc1nnc(Cc2c[nH]c3ccccc23)o1 (stereo not drawn)	7	8	-1%	?	-1%	4%
CCC1CCCCN1C(=O)/C=C/c1ccc2c(c1)OCO2 (stereo not drawn)	9.8*	38	5%	?	3%	-6%
CC(C)(C)CC(=O)NCCc1csc(-c2ccccc2)n1	22*	34*	-2%	43%	-9%	-78%
Cc1cc(NC(=O)c2ccc3c(c2)C(=O)N(C)C3=O)no1	3	-1	.	2.9µM*	12%	-4%
COc1ccccc1NC(=O)C(=O)Nc1ccccn1	76*	94*	396%	i	0%	-36%
C=C(C)c1cccc(C(C)(C)NC(=O)NCc2ccncc2)c1	0	19	13µM*	?	0%	1%
O=P1(O)C=C(c2ccccc2)OC(c2ccccc2)=C1	67*	146*	89%	-17%	1%	1%
Cc1ccc(C)c([C@@H]2NC(=O)c3ccccc3N2)c1	.	.	.	.	.	-1%
COc1cc(C)nc(N2CCC(C(N)=O)CC2)n1	-3	-11	9%	9.3µM*	8%	0%
O=C(Nc1nccs1)Oc1ccccc1	13	14	18%	14%	1%	4%
Cc1ccc(/C=C2\CCOC2=O)cc1	12*	15	?	11%	1%	-2%
CCOC(=O)c1c(NCc2ccc3c(c2)OCO3)c2ccccc2[nH]c1=O	19*	10	-17%	24%	-6%	-9%
CNC(=O)CSc1ncnc2c1cnn2-c1ccccc1	35*	69*	79%	45%	-1%	.
Cc1ccccc1-n1cc(-c2ccc(Br)cc2)nc1SCC(N)=O	0	1	-12%	?	-1%	-8%
CC(C(=O)NCCc1ccc(F)cc1)N1CCN(Cc2ccccc2)CC1 (stereo not drawn)	1	-2	?	5.2µM*	-1%	.
O=C(Nc1ccc(S(=O)(=O)N2CCCCCC2)cc1)c1ccc(Br)o1	13	19	?	20%	-1%	-24%
CC(=O)c1ccccc1Oc1cc(NN2CCCCC2)c([N+](=O)[O-])cc1[N+](=O)[O-]	9	13	-19%	?	-1%	5%
COc1ccc(CCN(Cc2ccccn2)C(=S)Nc2ccccc2F)cc1OC	0	-8	-24%	56%	6%	.
Cc1ccc(CN2CCNC(=O)C2CC(=O)NCCCn2ncc3ccccc32)o1 (stereo not drawn)	-2	-9	10%	?	1%	4%
